Screening data from PubChem.
Sampled rows, rich in hits. Any-hit rate of the full collection: about 6.2%.
LASV entry inh – qHTS for Inhibitors of binding or entry into cells for Lassa Virus | Lassa virus pseudotype entry inhibition, cell reporter | Potency, µM (highest dose often 37.9 µM), without a hit: at the top dose activity change, negative = inhibition, hits mostly inhibitors | actives 1.2% (n = 300,000); calls by dose curve; tested in HEK293 cells; also: potency is read from the fitted curve at half-maximal effect; nearly all actives have a fitted effect of over 50% in size
HCMV antiviral – qHTS Assay for inhibitors of the human cytomegalovirus (HCMV); HFF cells, HCMV-luciferase reporter, 72 h; stronger effect = lower value; activity change, negative = inhibition, % at 57.5 µM; actives 4.5% (n = 410,000); in the data active = activity change below about -60%; inconclusive = no clear call, values can overlap the other calls; inactive = above about -39%
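Cell-based, HFFs, 1000 cells/well, 16 h 37C; cpds in DMSO + HCMV-luc, MOI 1 PFU/cell; 72 h 37C; OneGlo luminescence after 5 min RT; norm. to buffer vs Salinomycin 10uM.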
Marburg entry inh – qHTS for inhibitors of binding or entry into cells for Marburg Virus; Marburg virus pseudotyped entry inhibition, cell reporter; Potency, µM (top dose mostly 37.8 µM), for the others: top-dose activity change, negative = inhibition, usual class: inhibitors; actives 1.8% (n = 300,000); calls by dose curve; tested in HEK293 cells; also: potency is read from the fitted curve at half-maximal effect
FMDV antiviral – High Throughput Screening for Foot and Mouth Disease Virus Antivirals | Potency, µM (titrated, usually from 57.9 µM), without a hit: at the top dose activity change, negative = inhibition, usual class: inhibitors | actives 1.2% (n = 410,000) | FMDV antiviral cell-based qHTS; calls by dose curve; tested in HEK293T cells; also: read-out not given here; potency is read from the fitted curve at half-maximal effect; nearly all actives have a fitted effect of over 45% in size
* marks the source's active call; other numbers are inactive results; ? = inconclusive; . = not tested or not shown; + = active, no number; ! = not confirmed by another sample; [ ] = dose if it differs, or a comment. % is scaled to controls: 0 for no effect and ±100 for the full control effect.

SMILES	LASV entry inh	HCMV antiviral	Marburg entry inh	FMDV antiviral
Cc1cccc(C)c1NC(=O)c1cc(S(=O)(=O)N2CCc3ccccc32)cn1C	.	25	.	-5%
O=C(c1ccccc1-n1cccn1)N1CCOc2ccc(CN3CCOCC3)cc2C1	.	.	.	-4%
CCC(=O)NCCC1CCc2ccc3c(c21)CCO3 (stereo not given)	.	.	.	-2%
CC(=O)c1c(C)oc2ccc(N(C(C)=O)S(=O)(=O)c3ccc(F)cc3C)cc12	-3%	2	-21%	?
Cc1ccc(C(=O)NC2CCCCCCC2)c(Cl)c1	.	-79*	.	-46%
CC(=O)N1CCSc2ccc(S(=O)(=O)NCCc3ccc(Cl)cc3)cc21	.	-60*	.	-9%
CCCCNC(=O)c1nc2cc(C)c(C)cc2nc1-c1cccc(Br)c1	.	-94*	.	.
CCN1C[C@@]2(COC)C3[C@@H](OC)C4[C@@H]1C3([C@@H]1C[C@@]3(O)[C@H](OC(=O)c5ccccc5)[C@@H]1[C@]4(OC(C)=O)[C@@H](O)[C@@H]3OC)[C@H](OC)C[C@H]2O	.	.	1%	.
Cc1cccc(C)c1NC(=O)C(C1CC1)N1C(=O)C(=O)c2ccccc21 (stereo not given)	.	-7	.	.
O=C(Nc1ccc2c(c1)N(C1CCCC1)C(=O)c1ccccc1S2)c1ccccc1F	?	?	.	0%
CN1CCN(c2cc(-c3ccccc3)nc3cc(-c4ccc(F)cc4)nn23)CC1	?	-30	?	-28%
CCc1c(C)nc(SCC(N)=O)c(C#N)c1C	8%	-64*	8%	.
Cc1c2cnn(CC(=O)NC(C)C)c(=O)c2c(C)n1Cc1cccc(Cl)c1	7%[46.1 µM]	-2	-12%[46.1 µM]	-17%
Clc1cccc(N2CCN(c3nc4ccccc4c4nc(-c5ccccc5)nn34)CC2)c1	.	-23	-2%[46.1 µM]	-27%
S=C(NCCc1ccccc1)N1CCC2CC1c1cc(-c3ccc4c(c3)OCO4)ccc12 (stereo not given)	.	-75*	.	-9%
C[C@H](CO)N1C[C@H](C)[C@H](CN(C)S(=O)(=O)c2cccs2)Oc2ccc(NC(=O)Nc3ccc4c(c3)OCO4)cc2CC1=O	.	-69*	.	-25%
O=C(CN1CCC(n2nnc3cc(C(F)(F)F)ccc32)CC1)NCc1cccs1	?	-12	2.2µM*	?
COc1ccc(C(=O)Nc2ccc(S(=O)(=O)N(Cc3ccccc3)c3ccccc3)cc2)cc1	-27%[46.1 µM]	?	?	?
Cc1cccc(NC(=O)c2cn(-c3ccccc3)nc2-c2ccccc2)c1C	3%[46.1 µM]	-27	?	0%
C=CCCC[C@@H]1OC(=O)CNC(=O)C([C@@H](C)CC)NC(=O)[C@@H]2CCCN2C(=O)C([C@@H](C)CC)OC(=O)[C@H](Cc2ccccc2)N(C)C(=O)[C@H](C(C)C)NC(=O)C1(C)C (stereo not given in full)	.	-73*	.	-19%
CN(C)c1ccc(/C=C(\C#N)c2ccccn2)cc1	1.4µM*	-84*	1.2µM*	?
O=S(=O)(Nc1cccc(-c2cn3cccnc3n2)c1)c1ccc(-c2ccccc2)cc1	10%	-77*	-20%	0%
COc1ccc2c(c1)C(C(Nc1ccc(C)cc1)c1ccc(Cl)cc1)C(=O)N2C (stereo not given)	.	39	.	.
COC(=O)c1cc(=O)n(Cc2ccco2)c(=Nc2ccc(F)cc2)s1	.	.	.	28µM*
O=C(CCCN1C(=O)S/C(=C\c2ccccc2)C1=O)NNC(=O)c1ccccc1O	?	-83*	1.8µM*	?
SMILES	LASV entry inh	HCMV antiviral	Marburg entry inh	FMDV antiviral
CCOc1ccc(Cc2onc3c2C(=O)CCC3)cc1OCC	15%	-89*	-4%[46.1 µM]	-19%
COc1ccc(C(CC(=O)Nc2ccc(Br)cn2)N2Cc3ccccc3C2=O)cc1 (stereo not given)	-14%[46.1 µM]	?	.	4%
Cn1cc(-c2nc3cncnc3n(CCN)c2=O)c2ccccc21	.	.	.	-25%
O=C(Nc1ccc(N2CCCC2)c(S(=O)(=O)Nc2cccc(C(F)(F)F)c2)c1)c1cccs1	?	?	1.4µM*	35%
CCC1CCCCN1S(=O)(=O)c1cc(C(=O)Nc2ccc(C)c(F)c2)ccc1F (stereo not given)	?	-91*	.	?
CCOc1ccccc1NC(=O)C(C)Sc1cc(-c2ccccc2)nc(C)n1 (stereo not given)	-13%[46.1 µM]	16	-22%[46.1 µM]	-20%
Cc1ccccc1-c1cc(C(=O)Nc2sc(C(=O)OC(C)C)c(C)c2C#N)c2ccccc2n1	?	-101*	12µM*	?
CCN(c1cc(C)cc(C)c1)S(=O)(=O)c1nnc(NC(=O)C(C)C)s1	-20%	-77*	?	13%
C#CCn1c(=NC(=O)CN2C(=O)CCC2=O)sc2cccc(OC)c21	.	-39	.	10%
Cc1ccc(NC(=O)COc2ccccc2)cc1S(=O)(=O)N1CCCCC1	.	-15	.	-22%
CCOc1ccc2c(c1)c(=O)c(C(=O)c1ccc(CC)cc1)cn2CC(=O)Nc1ccccc1OC	-21%[46.1 µM]	19	?	-11%
COc1cccc(C(=O)N2c3cc(C)ccc3C(C)(c3ccccc3)CC2(C)C)c1 (stereo not given)	?	-16	.	?
CCCCc1nc2ccccc2c(N)c1CCC (tested in a mixture with another compound)	?	-68*	18µM*	?
CCn1nnc2cc(C(=O)Nc3ccc(C)cc3Br)ccc21	?	20	.	40%
O=C(c1ccco1)N1CCN(c2ccc([N+](=O)[O-])cc2F)CC1	14%[46.1 µM]	8	18%[46.1 µM]	12%
COc1ccc(NC(=O)N2CCCC(c3nc(-c4ccc(OC)cc4)no3)C2)cc1 (stereo not given)	?	?	?	-18%
Cc1nn(CC(=O)NCc2ccco2)c(=O)c2nn(-c3ccccc3)c(C)c12	11%[46.1 µM]	8	.	-30%
CC(=O)N1CCN(c2ccc(NC(=O)COc3ccc(Cl)cc3Cl)cc2)CC1	-18%	-64*	13%	?
COc1cc(NC(=O)Cn2ncc(Cl)c(Cl)c2=O)c(C)cc1[N+](=O)[O-]	?	-96*	7.1µM*	13µM*
COc1ccc(NC(=O)c2cc([N+](=O)[O-])ccc2O)cc1	.	-102*	.	6.3µM*
CC(C)CSc1nnc(CNC(=O)c2ccccn2)n1C	.	.	.	-8%
CN(C)c1ccc(C=C2SC(=S)N(Cc3ccco3)C2=O)cc1	.	-30	.	-23%
CN1CCN(c2ccc(-c3ccc4ccccc4n3)cc2)CC1	?	-92*	?	1.8µM*
COc1ccccc1CNc1nc(NCc2ccccc2F)c2sccc2n1	.	.	.	28µM*
NNc1nnc2c3cc(F)ccc3n(Cc3ccccc3)c2n1	?	-95*	?	5%
CN([C@H]1CCS(=O)(=O)C1)S(=O)(=O)c1cccc2nsnc12	.	.	21%	.
CC(C)NC(=O)N1CCC(n2nccc2NC(=O)CCOc2ccccc2)CC1	12%[46.1 µM]	8	-10%[46.1 µM]	-23%
COc1ccc(CC(=O)Nc2cccc(-c3ccc4nncn4n3)c2)cc1OC	?	0	?	18µM*
CCOC(=O)[C@]12Cc3cc(OC)ccc3[C@H]1N(C1CCCCC1)C(=O)c1ccccc12	.	-101*	.	8.9µM*
N#Cc1ccccc1OCC(=O)N1CCN(c2ccccc2F)CC1	.	13	13%[46.1 µM]	?
